Test results published in ChEMBL document CHEMBL1961873, “Compounds: GSK PKIS; Assays: Nanosyn kinase panel” (2012).

What was measured:
[1] = target: T1, Inhibitor of nuclear factor kappa-B kinase subunit epsilon (Homo sapiens) (UniProt Q14164); details: at 1 µM;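 note: reported values are averaged percent inhibition figures against human IKKε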
T1 sequence (whole entry): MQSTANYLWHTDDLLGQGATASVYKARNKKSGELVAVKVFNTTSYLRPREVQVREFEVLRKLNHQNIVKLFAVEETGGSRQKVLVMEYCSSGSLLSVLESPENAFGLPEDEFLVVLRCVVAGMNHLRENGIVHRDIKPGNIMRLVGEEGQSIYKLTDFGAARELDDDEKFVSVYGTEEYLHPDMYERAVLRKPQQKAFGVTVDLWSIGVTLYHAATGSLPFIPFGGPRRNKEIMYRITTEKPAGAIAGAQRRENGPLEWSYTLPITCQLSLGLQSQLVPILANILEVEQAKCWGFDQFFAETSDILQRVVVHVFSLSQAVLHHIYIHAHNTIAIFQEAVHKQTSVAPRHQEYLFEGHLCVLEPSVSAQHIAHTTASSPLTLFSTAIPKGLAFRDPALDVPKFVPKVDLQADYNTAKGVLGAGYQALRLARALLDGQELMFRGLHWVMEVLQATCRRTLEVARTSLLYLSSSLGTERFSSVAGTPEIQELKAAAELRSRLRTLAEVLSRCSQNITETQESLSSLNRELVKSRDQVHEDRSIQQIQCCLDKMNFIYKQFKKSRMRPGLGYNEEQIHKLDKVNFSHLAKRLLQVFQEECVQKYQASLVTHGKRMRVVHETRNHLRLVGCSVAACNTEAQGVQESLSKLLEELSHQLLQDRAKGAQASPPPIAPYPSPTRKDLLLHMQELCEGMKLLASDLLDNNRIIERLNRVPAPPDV

[2] = target: T2, Serine/threonine-protein kinase Nek1 (Homo sapiens) (UniProt Q96PY6); details: at 0.1 µM
T2 sequence (whole entry): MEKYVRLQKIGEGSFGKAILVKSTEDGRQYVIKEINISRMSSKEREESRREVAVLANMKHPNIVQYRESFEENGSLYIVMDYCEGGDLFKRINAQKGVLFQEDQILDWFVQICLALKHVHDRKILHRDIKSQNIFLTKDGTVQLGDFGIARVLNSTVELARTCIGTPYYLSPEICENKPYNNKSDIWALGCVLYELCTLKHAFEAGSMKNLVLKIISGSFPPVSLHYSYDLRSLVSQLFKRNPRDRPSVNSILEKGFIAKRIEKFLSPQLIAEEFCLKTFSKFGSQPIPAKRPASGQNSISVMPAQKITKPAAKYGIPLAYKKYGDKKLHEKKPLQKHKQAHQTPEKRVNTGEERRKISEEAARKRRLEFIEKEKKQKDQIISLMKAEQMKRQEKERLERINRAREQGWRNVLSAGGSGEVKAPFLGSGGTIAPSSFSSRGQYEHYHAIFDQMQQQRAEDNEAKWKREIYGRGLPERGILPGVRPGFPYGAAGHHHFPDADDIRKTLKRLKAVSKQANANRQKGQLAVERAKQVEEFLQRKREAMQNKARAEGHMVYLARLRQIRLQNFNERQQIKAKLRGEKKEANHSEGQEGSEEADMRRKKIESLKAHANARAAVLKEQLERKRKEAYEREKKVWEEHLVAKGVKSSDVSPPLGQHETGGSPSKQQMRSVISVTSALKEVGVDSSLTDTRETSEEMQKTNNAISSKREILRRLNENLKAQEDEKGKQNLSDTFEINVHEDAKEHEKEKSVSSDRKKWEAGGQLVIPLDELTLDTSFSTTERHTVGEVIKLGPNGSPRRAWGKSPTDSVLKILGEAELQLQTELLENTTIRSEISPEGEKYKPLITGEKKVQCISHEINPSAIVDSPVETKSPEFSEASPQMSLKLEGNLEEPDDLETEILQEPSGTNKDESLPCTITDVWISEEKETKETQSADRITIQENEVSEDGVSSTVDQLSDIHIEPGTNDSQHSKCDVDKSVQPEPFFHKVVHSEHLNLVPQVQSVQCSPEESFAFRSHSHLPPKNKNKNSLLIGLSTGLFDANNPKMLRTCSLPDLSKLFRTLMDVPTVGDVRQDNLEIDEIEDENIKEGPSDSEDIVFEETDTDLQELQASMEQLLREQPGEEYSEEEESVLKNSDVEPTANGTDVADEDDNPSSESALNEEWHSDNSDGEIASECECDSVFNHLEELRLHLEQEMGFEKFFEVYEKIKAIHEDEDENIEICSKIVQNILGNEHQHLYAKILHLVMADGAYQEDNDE

[3] = target: T2, Serine/threonine-protein kinase Nek1 (Homo sapiens); details: at 1 µM
[4] = target: T3, Serine/threonine-protein kinase Nek2 (Homo sapiens) (UniProt P51955); details: at 0.1 µM
T3 sequence (whole entry): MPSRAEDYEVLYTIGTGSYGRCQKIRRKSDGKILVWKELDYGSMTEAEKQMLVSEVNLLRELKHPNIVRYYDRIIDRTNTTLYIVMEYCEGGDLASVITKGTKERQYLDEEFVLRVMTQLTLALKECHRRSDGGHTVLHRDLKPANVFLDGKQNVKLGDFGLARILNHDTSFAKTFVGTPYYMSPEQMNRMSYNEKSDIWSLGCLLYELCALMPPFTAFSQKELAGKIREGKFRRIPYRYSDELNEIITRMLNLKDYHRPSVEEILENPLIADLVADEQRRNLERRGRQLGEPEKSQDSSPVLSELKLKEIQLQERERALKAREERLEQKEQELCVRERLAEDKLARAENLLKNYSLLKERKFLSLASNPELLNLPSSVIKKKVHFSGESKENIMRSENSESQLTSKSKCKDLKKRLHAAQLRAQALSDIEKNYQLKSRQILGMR

[5] = target: T3, Serine/threonine-protein kinase Nek2 (Homo sapiens); details: at 1 µM
[6] = target: Serine/threonine-protein kinase Nek6 (Homo sapiens) (UniProt Q9HC98); details: at 0.1 µM
Sequence of Serine/threonine-protein kinase Nek6 (Homo sapiens) (Q9HC98 whole entry): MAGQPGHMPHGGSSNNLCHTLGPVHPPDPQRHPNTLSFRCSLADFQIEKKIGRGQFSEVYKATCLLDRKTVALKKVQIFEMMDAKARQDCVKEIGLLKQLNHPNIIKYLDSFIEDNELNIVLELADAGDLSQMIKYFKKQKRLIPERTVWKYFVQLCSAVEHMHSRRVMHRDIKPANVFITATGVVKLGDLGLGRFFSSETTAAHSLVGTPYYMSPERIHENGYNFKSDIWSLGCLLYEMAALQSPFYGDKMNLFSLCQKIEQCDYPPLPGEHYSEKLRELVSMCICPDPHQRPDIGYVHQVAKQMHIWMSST

[7] = target: Serine/threonine-protein kinase Nek6 (Homo sapiens) (UniProt Q9HC98); details: at 1 µM
[8] = target: Serine/threonine-protein kinase Nek7 (Homo sapiens) (UniProt Q8TDX7); details: at 0.1 µM
Sequence of Serine/threonine-protein kinase Nek7 (Homo sapiens) (Q8TDX7 whole entry, looked up): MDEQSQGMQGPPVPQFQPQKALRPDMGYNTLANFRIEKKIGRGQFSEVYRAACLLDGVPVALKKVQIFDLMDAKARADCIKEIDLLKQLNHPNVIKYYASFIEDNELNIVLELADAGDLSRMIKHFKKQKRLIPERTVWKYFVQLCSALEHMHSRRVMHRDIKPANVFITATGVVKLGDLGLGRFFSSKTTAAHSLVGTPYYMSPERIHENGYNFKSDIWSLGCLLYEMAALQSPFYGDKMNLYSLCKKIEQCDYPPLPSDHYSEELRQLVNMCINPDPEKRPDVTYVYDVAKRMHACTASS

[9] = target: Serine/threonine-protein kinase Nek7 (Homo sapiens) (UniProt Q8TDX7); details: at 1 µM
[10] = target: T4, Serine/threonine-protein kinase Nek9 (Homo sapiens) (UniProt Q8TD19); details: at 0.1 µM
T4 sequence (whole entry): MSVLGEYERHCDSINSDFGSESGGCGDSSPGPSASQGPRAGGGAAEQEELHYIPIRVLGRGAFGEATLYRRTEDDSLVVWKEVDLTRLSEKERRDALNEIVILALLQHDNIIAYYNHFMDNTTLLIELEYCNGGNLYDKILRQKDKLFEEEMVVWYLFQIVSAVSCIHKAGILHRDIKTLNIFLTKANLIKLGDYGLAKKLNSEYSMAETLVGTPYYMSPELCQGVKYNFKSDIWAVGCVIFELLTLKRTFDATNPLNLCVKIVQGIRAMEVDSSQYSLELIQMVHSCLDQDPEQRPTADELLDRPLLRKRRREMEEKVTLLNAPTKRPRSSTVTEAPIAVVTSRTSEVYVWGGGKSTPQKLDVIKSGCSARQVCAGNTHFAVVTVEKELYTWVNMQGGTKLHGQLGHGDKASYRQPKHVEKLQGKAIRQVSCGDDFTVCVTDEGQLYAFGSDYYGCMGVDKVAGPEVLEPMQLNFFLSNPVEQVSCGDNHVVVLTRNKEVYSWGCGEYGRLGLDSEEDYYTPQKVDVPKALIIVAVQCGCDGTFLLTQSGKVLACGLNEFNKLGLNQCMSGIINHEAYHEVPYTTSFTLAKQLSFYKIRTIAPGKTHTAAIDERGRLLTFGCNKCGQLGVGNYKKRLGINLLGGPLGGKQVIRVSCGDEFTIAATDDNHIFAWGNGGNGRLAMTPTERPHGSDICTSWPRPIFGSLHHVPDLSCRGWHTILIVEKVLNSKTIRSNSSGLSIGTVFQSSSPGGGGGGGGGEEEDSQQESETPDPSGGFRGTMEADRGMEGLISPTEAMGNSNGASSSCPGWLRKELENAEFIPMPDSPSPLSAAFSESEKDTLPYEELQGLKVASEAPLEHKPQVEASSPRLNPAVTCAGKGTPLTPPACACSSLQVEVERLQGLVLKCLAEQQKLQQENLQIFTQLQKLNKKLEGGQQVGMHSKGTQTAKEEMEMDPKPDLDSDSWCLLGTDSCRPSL

[11] = target: T4, Serine/threonine-protein kinase Nek9 (Homo sapiens); details: at 1 µM
[12] = target: Serine/threonine-protein kinase PLK1 (Homo sapiens) (UniProt P53350); details: at 0.1 µM
Sequence of Serine/threonine-protein kinase PLK1 (Homo sapiens) (P53350 whole entry): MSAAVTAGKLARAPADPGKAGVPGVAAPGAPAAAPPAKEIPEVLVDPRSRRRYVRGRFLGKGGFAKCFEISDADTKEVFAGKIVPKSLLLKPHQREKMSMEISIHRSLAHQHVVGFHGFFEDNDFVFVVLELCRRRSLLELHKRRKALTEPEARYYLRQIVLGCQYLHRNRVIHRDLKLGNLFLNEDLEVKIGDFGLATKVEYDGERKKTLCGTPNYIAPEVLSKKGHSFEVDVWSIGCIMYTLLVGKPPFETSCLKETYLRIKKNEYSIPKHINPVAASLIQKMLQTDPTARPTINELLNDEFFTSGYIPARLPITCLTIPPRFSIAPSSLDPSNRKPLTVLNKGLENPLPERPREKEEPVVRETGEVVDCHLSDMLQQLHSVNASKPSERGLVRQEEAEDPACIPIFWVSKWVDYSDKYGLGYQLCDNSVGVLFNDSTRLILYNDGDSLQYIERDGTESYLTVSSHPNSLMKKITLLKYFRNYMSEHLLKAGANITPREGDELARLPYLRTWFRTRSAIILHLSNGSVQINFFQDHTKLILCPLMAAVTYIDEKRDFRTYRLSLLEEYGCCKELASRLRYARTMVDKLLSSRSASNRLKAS

[13] = target: Serine/threonine-protein kinase PLK1 (Homo sapiens) (UniProt P53350); details: at 1 µM
[14] = target: T5, Dual specificity protein kinase TTK (Homo sapiens) (UniProt P33981); details: at 0.1 µM
T5 sequence (whole entry): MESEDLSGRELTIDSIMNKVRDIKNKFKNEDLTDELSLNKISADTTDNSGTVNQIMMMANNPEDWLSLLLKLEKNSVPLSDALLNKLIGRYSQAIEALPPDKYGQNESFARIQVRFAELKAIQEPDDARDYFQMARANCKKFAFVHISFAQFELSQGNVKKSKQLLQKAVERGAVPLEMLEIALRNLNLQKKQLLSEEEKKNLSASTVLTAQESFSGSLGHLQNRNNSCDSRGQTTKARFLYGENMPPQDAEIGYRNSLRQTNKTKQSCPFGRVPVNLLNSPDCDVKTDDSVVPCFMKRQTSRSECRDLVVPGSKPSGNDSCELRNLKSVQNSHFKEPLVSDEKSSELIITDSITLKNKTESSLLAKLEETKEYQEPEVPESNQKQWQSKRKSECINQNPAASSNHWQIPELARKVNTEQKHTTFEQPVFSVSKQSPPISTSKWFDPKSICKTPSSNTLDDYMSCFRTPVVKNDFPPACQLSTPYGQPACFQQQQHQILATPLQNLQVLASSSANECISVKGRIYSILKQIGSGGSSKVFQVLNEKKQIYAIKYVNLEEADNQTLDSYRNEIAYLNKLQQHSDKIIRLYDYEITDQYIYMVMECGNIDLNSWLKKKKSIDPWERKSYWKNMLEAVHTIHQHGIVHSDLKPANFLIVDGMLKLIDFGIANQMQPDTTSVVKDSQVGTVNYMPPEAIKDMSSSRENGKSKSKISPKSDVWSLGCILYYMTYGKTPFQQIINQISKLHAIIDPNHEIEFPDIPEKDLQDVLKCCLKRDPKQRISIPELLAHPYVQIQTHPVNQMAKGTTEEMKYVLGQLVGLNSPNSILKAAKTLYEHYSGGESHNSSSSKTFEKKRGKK

[15] = test system: T6, Receptor-type tyrosine-protein kinase FLT3 (Homo sapiens), P36888 [D835Y]; details: at 1 µM
T6 sequence (whole entry): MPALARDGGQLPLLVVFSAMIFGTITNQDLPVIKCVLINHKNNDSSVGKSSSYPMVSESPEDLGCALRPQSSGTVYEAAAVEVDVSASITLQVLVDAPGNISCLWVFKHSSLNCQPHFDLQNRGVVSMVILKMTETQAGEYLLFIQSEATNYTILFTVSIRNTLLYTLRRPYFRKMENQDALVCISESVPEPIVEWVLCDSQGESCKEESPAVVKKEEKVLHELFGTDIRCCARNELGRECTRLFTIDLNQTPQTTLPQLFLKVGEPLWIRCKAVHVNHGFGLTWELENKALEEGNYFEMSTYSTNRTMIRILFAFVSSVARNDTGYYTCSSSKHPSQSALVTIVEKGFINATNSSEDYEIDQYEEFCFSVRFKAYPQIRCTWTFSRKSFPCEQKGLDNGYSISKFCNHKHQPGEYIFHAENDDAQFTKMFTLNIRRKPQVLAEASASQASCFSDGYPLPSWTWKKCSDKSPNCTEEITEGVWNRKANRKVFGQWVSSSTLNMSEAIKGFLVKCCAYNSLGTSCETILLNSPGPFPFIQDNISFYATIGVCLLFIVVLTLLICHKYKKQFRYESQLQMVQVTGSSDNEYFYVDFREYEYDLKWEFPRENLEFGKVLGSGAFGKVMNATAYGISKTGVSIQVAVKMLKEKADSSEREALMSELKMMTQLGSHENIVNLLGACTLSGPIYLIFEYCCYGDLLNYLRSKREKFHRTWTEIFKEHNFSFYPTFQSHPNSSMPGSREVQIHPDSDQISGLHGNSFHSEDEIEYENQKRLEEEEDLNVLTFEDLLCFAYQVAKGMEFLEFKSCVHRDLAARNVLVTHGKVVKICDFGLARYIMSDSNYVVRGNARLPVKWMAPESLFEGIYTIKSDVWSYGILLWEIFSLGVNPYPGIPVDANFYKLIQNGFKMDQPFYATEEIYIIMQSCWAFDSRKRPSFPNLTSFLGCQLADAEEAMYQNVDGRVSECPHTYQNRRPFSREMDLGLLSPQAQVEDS

[16] = target: Vascular endothelial growth factor receptor 3 (Homo sapiens) (UniProt P35916); details: at 0.1 µM
Sequence of Vascular endothelial growth factor receptor 3 (Homo sapiens) (P35916 whole entry): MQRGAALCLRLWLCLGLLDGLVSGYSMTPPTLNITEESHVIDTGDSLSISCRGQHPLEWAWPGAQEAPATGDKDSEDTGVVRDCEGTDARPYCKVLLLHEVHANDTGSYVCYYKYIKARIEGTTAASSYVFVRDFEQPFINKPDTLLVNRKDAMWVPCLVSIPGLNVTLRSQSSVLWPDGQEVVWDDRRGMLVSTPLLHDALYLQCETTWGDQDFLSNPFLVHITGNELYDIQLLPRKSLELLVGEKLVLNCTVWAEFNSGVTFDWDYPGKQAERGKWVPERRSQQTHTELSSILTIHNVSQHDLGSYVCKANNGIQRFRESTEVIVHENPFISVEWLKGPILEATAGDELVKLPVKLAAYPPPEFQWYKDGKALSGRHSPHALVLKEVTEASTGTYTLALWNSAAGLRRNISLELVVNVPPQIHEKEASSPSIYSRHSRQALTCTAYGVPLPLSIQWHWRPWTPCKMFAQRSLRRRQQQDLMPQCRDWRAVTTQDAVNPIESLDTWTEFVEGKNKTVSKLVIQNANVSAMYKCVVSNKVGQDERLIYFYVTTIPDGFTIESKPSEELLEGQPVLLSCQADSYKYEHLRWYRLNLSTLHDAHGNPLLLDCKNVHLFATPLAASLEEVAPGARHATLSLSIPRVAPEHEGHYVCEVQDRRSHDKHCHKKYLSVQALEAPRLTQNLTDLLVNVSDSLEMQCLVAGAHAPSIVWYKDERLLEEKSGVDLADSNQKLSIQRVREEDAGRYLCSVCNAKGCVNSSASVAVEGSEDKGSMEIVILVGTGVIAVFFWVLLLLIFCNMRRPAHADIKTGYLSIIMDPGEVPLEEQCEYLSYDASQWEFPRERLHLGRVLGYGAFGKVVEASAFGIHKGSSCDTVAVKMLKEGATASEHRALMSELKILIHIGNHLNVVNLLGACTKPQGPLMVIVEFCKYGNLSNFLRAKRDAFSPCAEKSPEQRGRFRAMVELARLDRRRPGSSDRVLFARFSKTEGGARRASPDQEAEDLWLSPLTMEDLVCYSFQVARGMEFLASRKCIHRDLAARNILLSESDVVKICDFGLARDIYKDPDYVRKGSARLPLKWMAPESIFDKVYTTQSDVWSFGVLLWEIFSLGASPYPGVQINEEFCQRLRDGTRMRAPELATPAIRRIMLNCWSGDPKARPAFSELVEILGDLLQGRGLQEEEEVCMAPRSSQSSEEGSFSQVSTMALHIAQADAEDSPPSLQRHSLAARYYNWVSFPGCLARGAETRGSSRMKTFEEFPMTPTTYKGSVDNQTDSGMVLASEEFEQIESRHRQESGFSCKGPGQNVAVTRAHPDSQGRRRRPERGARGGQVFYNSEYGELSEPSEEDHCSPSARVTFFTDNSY

[17] = target: Vascular endothelial growth factor receptor 3 (Homo sapiens) (UniProt P35916); details: at 1 µM
[18] = target: Macrophage colony-stimulating factor 1 receptor (Homo sapiens) (UniProt P07333); details: at 0.1 µM
Sequence of Macrophage colony-stimulating factor 1 receptor (Homo sapiens) (P07333 whole entry): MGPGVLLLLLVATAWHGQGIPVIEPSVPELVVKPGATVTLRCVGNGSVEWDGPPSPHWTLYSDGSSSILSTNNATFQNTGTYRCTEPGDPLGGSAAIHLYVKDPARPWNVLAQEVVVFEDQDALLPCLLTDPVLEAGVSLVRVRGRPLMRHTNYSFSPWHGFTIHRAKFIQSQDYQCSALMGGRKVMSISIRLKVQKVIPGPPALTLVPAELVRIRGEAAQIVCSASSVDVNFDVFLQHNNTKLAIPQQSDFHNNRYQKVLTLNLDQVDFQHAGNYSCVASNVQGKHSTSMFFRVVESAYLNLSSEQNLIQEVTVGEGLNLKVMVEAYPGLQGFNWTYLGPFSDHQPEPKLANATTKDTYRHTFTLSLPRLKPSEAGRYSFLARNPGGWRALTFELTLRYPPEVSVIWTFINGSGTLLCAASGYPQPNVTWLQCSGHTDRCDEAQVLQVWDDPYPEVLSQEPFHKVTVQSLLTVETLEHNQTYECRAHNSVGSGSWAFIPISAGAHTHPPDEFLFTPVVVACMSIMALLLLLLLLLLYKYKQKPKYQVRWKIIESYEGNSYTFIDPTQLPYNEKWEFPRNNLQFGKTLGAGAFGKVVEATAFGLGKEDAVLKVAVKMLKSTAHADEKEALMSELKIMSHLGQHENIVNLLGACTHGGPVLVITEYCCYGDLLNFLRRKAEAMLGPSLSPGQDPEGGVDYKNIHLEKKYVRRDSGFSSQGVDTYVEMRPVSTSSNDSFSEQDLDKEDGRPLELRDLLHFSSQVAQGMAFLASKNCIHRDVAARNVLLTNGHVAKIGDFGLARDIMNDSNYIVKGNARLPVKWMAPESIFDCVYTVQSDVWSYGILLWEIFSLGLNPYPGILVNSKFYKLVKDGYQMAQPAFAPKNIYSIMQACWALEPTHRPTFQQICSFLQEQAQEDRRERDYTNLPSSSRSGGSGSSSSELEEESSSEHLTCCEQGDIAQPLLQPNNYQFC

[19] = target: Macrophage colony-stimulating factor 1 receptor (Homo sapiens) (UniProt P07333); details: at 1 µM
[20] = target: Tyrosine-protein kinase Fyn (Homo sapiens) (UniProt P06241); details: at 0.1 µM
Sequence of Tyrosine-protein kinase Fyn (Homo sapiens) (P06241 2-537 limits assumed): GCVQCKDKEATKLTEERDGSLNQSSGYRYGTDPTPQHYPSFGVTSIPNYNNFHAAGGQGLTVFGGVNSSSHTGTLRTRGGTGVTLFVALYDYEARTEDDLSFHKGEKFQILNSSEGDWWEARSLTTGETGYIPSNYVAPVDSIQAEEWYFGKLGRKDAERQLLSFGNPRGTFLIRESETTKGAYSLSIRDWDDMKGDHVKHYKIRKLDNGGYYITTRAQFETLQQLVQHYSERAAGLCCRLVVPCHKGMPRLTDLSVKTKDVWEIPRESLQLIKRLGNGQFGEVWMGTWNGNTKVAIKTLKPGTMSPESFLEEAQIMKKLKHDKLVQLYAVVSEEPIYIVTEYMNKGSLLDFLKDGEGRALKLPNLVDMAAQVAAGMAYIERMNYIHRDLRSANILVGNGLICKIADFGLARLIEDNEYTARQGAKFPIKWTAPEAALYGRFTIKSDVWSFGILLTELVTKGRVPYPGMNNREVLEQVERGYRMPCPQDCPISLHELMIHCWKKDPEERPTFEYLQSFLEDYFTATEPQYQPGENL

Row | SMILES | inhibition [1] [%] | inhibition [2] [%] | inhibition [3] [%] | inhibition [4] [%] | inhibition [5] [%] | inhibition [6] [%] | inhibition [7] [%] | inhibition [8] [%] | inhibition [9] [%] | inhibition [10] [%] | inhibition [11] [%] | inhibition [12] [%] | inhibition [13] [%] | inhibition [14] [%] | inhibition [15] [%] | inhibition [16] [%] | inhibition [17] [%] | inhibition [18] [%] | inhibition [19] [%] | inhibition [20] [%]
1 | NS(=O)(=O)c1cccc(N/C=C2\C(=O)Nc3ccccc32)c1 | 14.5 | 2.63 | 4.56 | 5.64 | 4.55 | 1.86 | 1.95 | 6.51 | 4.33 | 5.97 | 4.34 | 3.78 | 4.79 | 9.01 | 25.9 | 1.98 | 14.8 | 5.41 | 25.1 | 2.53
2 | COC(=O)Nc1nc2ccc(Oc3ccc(NC(=O)Nc4cc(C(F)(F)F)ccc4F)cc3)cc2s1 | -1.19 | 1.14 | 1.38 | -0.09 | 0.69 | -1.08 | -4.58 | 1.35 | 0.53 | -1.57 | -3.04 | 1.23 | 0.38 | 0.59 | 13.5 | 10.4 | 52.8 | 2.52 | 39.1 | 6.49
